Usually Inhibition stands for the drop in the measured response relative to a control, in per cent.

Measured potencies and affinities stand elsewhere.

One experiment relates to Staphylococcus aureus. Particulars: Concentration 32 ug.mL-1; ASSAY_TEST Inhibition of Bacterial Growth; detection method Absorption (OD600); MEDIA CAMHB; plate type 384well; NBS; CORNING #3640; time 18 hr.
The test system of the next experiment is Escherichia coli. Particulars: Concentration 32 ug.mL-1; ASSAY_TEST Inhibition of Bacterial Growth; detection method Absorption (OD600); MEDIA CAMHB; plate type 384well; NBS; CORNING #3640; time 18 hr.

`Fc1cc(Cn2c(-c3cscn3)nc3c(Cl)cccc32)cc(C(F)(F)F)c1`: the Inhibition with Staphylococcus aureus was found to be 6.77%; in the experiment on Escherichia coli, 3.26%.
For `Cn1c(-c2cscn2)nc2c(Cl)cccc21`, the Inhibition in the experiment on Staphylococcus aureus was -0.57%; in the experiment on Escherichia coli it was -9.25%.
For `CC(C)c1ccc(Cn2c(-c3cscn3)nc3c(Cl)cccc32)cc1`, in that order: 1.32% and -0.45%.
The like results for `Clc1ccc2c(c1)nc(-c1cscn1)n2Cc1ccccc1` were, in that order, -3.7% and -7.11%.
In the case of `Nc1nc(Nc2ccc(Cl)cc2)sc1-c1nc2ccccc2c(=O)n1-c1ccccc1`, the Inhibition in the experiment on Staphylococcus aureus is 3.07%; in the experiment with Escherichia coli, -2.8%.
Take `Clc1cccc2c1nc(-c1cscn1)n2Cc1ccccc1`: the Inhibition with Staphylococcus aureus is -5.58%; in the experiment with Escherichia coli it was -9.3%.
For `CCc1ccc(Nc2nc(N)c(-c3nc4ccccc4c(=O)n3-c3ccc(Cl)cc3)s2)cc1`, in that order: 11.42% and 0.09%.
As to `Cn1c(-c2cscn2)nc2cc(Cl)ccc21`, the Inhibition with Staphylococcus aureus is -4.5%; with Escherichia coli it was -10.62%.
`CCc1ccc(-n2c(-c3sc(Nc4ccccc4)nc3N)nc3ccccc3c2=O)cc1`: the Inhibition with Staphylococcus aureus was 9.22%; with Escherichia coli, -7.31%.
`N#Cc1ccccc1-c1ccc(Cn2c(-c3cscn3)nc3ccccc32)cc1`: the Inhibition with Staphylococcus aureus was 0.09%; with Escherichia coli, -0.92%.
For `CCc1ccc(Nc2nc(N)c(-c3nc4ccccc4c(=O)n3-c3ccccc3)s2)cc1`, in that order: 14.54% and -0.69%.
For `Clc1cccc2[nH]c(-c3cscn3)nc12`, in that order: -11.71% and -6.5%.
For `N#Cc1ccccc1-c1ccc(Cn2c(-c3cscn3)nc3cc(Cl)ccc32)cc1`, in that order: -3.28% and -8.05%.
As for `N=C(Nc1ccccc1)c1cscn1`, the Inhibition is -2.93% with Staphylococcus aureus and 3.08% with Escherichia coli.
Regarding `O=[N+]([O-])c1ccc(Cn2c(-c3cscn3)nc3ccccc32)cc1`, the Inhibition in the experiment on Staphylococcus aureus is on record as 0.92%; with Escherichia coli, -6.04%.
For `N#Cc1ccccc1-c1ccc(Cn2c(-c3cscn3)nc3ccc(Cl)cc32)cc1`, in that order: -8.21% and -6.57%.
On to `Clc1ccc2nc(-c3cscn3)n(Cc3ccccc3)c2c1`, for which the figures for the Inhibition in the experiment with Staphylococcus aureus and with Escherichia coli were -8.96% and -8.13%, respectively.
On to `Nc1nc(Nc2ccccc2)sc1-c1nc2ccccc2c(=O)n1-c1ccccc1`, for which the figures for the Inhibition in the experiment on Staphylococcus aureus and with Escherichia coli were 10.63% and 1.98%, respectively.
For `N#Cc1ccccc1-c1ccc(Cn2c(-c3cscn3)nc3c(Cl)cccc32)cc1`, the Inhibition in the experiment on Staphylococcus aureus stood at 2.86%; in the experiment on Escherichia coli, 1.52%.
Consider `N#Cc1ccc(Cn2c(-c3cscn3)nc3c(Cl)cccc32)cc1`, for which the Inhibition in the experiment on Staphylococcus aureus is listed as -3.58%; in the experiment on Escherichia coli, -8.14%.
For `Nc1nc(Nc2ccccc2)sc1-c1nc2ccccc2c(=O)n1-c1ccc(Cl)cc1`, in that order: 3.1% and -14.74%.
Consider `N=C(Nc1ccccc1Cl)c1cscn1`, for which the Inhibition in the experiment on Staphylococcus aureus was found to be 4.17%; in the experiment with Escherichia coli, 18.4%.
For `CCc1ccc(Nc2nc(N)c(-c3nc4ccccc4c(=O)n3-c3ccc(CC)cc3)s2)cc1`, in that order: 1.66% and -1.71%.

The values are drawn from ChEMBL document CHEMBL4513154, “CO-ADD screening of Jain University (India) compounds”.
